# Source: PubChem
# Sampled rows, rich in hits. Any-hit rate of the full collection: about 2.2%.
# IEC-6 tox: kills IEC-6 intestinal cells in KLF5 counter-screen | IEC-6 cytotoxicity, luminescence viability | inhibition, % at 5 µM | hit rate 0.78% among 290,000 | AID 1825;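 further: 0% = plate median of test compound wells and 100% = cytotoxic reference compound wells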
# Ba/F3 V617F tox: loss of viability in JAK2V617F-driven Ba/F3 cells; Ba/F3 EpoR-JAK2V617F viability, ATP luminescence; inhibition, % at 5.6 µM; hit rate 1.1% among 220,000; AID 1446;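 active means inhibition above the campaign mean plus 3 SD over all tested compounds, cut at about 24% in these data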;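 further: cytokine-independent growth of Ba/F3 cells driven by EpoR plus mutant JAK2; 0% = DMSO-treated cells and 100% = JAK inhibitor I control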
# APP transl inh: APP translation inhibition; SH-SY5Y APP 5'UTR-luciferase reporter, luminescence; inhibition, % at 2 µM; hit rate 0.82% among 190,000;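 active means inhibition above a set limit, derived from the sample mean plus 3 SD, cut at about 45% in these data; inconclusive means one replicate passes the limit while the other fails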
# aSyn 5UTR inh: MLPCN primary screen, SNCA 5' untranslated region | alpha-synuclein 5'UTR reporter, inhibitor activity | inhibition, % (tested at 7.5 µM) | hit rate 0.82% among 300,000 | AID 1813; in the data active means inhibition above about 60%; inconclusive means no clear call, values can overlap the other calls;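 further: H4 neuroglioblastoma cells stably carrying SNCA 5'UTR luciferase fusion; 0% = DMSO wells and 100% = positive control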
# BaF3 tox: reduces parental Ba/F3 cell viability, JAK2V617F counter-screen | inhibition, % at 5.6 µM | hit rate 1.1% among 220,000 | AID 1486 | CellTiter-Glo ATP luminescence;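 active means inhibition above a per-campaign cutoff, the mean inhibition of all tested compounds plus 3 SD, cut at about 27% in these data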;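 further: 0% = DMSO wells and 100% = JAK Inhibitor I control wells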
# KLF5 inh: kruppel-like factor 5 inhibition; inhibition, % at 5 µM; hit rate 0.23% among 290,000; AID 1700; DLD-1 KLF5 promoter-luciferase reporter, luminescence;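 active means inhibition above a per-plate limit of that plate's mean compound inhibition plus 3 SD, cut at about 60% in these data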;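 further: 0% = DMSO wells and 100% = LY294002 at 200 µM; higher means less KLF5 promoter-driven luciferase light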
# IEC-6 tox confirm: IEC-6 cytotoxicity, confirmation assay; shares compounds with IEC-6 tox; IEC-6 rat intestinal epithelial viability, luminescence; inhibition, % at 5 µM; hit rate 63% among 1,900; AID 1907;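 further: 0% = vehicle and 100% = reference cytotoxic drug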
# Numbers without * were called inactive; ? = inconclusive; . = not tested or not shown. Unless noted, no stated cut-off is given here; in the data, active means inhibition above about 22%; inactive means the rest.
SMILES,IEC-6 tox,Ba/F3 V617F tox,APP transl inh,aSyn 5UTR inh,BaF3 tox,KLF5 inh,IEC-6 tox confirm
CCC1=Nc2cc(C(=O)NCC3CCCO3)ccc2Sc2ccc(Cl)cc21 (configuration not stated),35*,5,.,-74,6,19,38*
CS(=O)(=O)N(CC(=O)Nc1ccc(S(=O)(=O)N2CCCC2)cc1)c1ccccc1,-2,0,-2,11,5,2,.
CCN(CC(=O)Nc1ccccc1OC)C(=O)c1cc(S(=O)(=O)N2CCCCCC2)ccc1OC,.,.,.,-5,.,.,.
CSc1ccccc1NC(=O)CSCc1ccc(C)cc1,0,0,10,-113,2,-16,.
COc1ccccc1C(=O)Nc1c[nH]c(=O)[nH]c1=O,5,.,.,8,.,-9,.
COc1cccc(CN2CC(C(=O)N(C)CCCC3CCCC3)CCC2=O)c1 (configuration not stated),-5,.,.,-7,.,-23,.
CC(C)Cc1ccc(C(C)C(N)=NCCc2ccccc2)cc1 (configuration not stated),64*,.,.,-75,.,-9,99*
Cc1ccc(C(=O)CSC2=C(C#N)C(c3ccco3)C3=C(CCCC3=O)N2)cc1 (configuration not stated),45*,1,46*,38,4,4,52*
Nc1ccc(CN2CCOCC2)cc1,-3,-2,-15,4,1,-44,.
Cc1c(N/N=C(\C#N)C(=O)c2ccccc2)c(=O)n(-c2ccccc2)n1C,39*,12,77*,46,10,37,44*
COC(=O)CC1COc2ccccc2N1S(=O)(=O)c1ccc(OC)cc1 (configuration not stated),31*,.,.,-23,.,32,0
Cc1ccc(N2CCN(S(=O)(=O)c3ccc4oc(=O)ccc4c3)CC2)c(C)c1,4,.,.,3,.,-11,.
COc1ccc(OC)c(-c2cc(-c3cccnc3)nc(N)c2C#N)c1,35*,84*,.,0,45*,30,52*
Clc1ccc(C2=Nn3c(nnc3-c3n[nH]c4c3CCC4)SC2)cc1,32*,55*,89*,58,50*,-10,50*
N/C(=N\OC(=O)c1ccccc1)c1ccccn1,2,7,-150,18,12,-49,.
CNc1cc(-n2nc(C)cc2-c2ccccc2)ncn1,7,-2,-6,27,2,-18,.
Cc1ccc(S(=O)(=O)Nc2cccc(N(C)S(C)(=O)=O)c2)cc1[N+](=O)[O-],23*,97*,2,0,95*,-21,-9
CC(C)c1ccc(/C=C/C2=NNC(=O)CC2)cc1,55*,38*,-165,87*,30*,-119,37*
CS(=O)(=O)c1ncc(Cl)c(C(=O)Nc2ccc(N3CCOCC3)cc2)n1,-2,8,44,-24,3,-22,.
N#Cc1ccc(-c2nc3cc(Cl)ccc3c(=O)n2O)cc1,0,.,.,-1,.,-13,.
Nc1ccccc1C#CC(=O)c1ccccc1,9,.,.,-90,.,10,.
COc1cccc(/C=N/NC(=O)c2ccc(=O)[nH]n2)c1O,2,0,.,-7,0,-6,.
CN1CCc2c(sc(NC(=O)c3ccc4ccccc4c3)c2C(N)=O)C1,50*,.,.,-108,.,-90,26*
COc1cc(C(=O)NNC(=S)NC(=O)c2ccc3c(c2)OCO3)cc(OC)c1OC,6,0,.,-8,-2,-2,.
Cc1cccc(C(=O)N[C@H](C(=O)Nc2nc3ccccc3[nH]2)C(C)C)c1,74*,77*,62*,96*,27*,17,56*
SMILES,IEC-6 tox,Ba/F3 V617F tox,APP transl inh,aSyn 5UTR inh,BaF3 tox,KLF5 inh,IEC-6 tox confirm
O=C(CSc1cccc[n+]1[O-])c1cc(Cl)ccc1Cl,28*,1,27,-87,9,-22,-13
O=c1oc(-c2ccccc2)cc(Cl)c1Cl,31*,.,.,-198,.,-7,21
CCOc1ccccc1NC(=O)C(OC(=O)c1cnccn1)c1ccccc1 (configuration not stated),.,.,.,-2,.,.,.
CC(=O)NC(c1ccc(C)cc1)c1cc([N+](=O)[O-])c2cccnc2c1O (configuration not stated),-4,-3,6,55,7,-37,.
CCC(CC)C(=O)Nc1nnc(S(=O)(=O)N2CCCC2)s1,-10,.,.,2,.,-6,.
Cc1ccccc1NC(=O)c1cc(S(=O)(=O)N2CCOCC2)cn1C,-6,.,.,-17,.,-12,.
Cc1cccc(/C=N\NC(=O)c2ccc(Cl)cc2)c1O,23*,-1,-2,57,2,-50,51*
COc1ccc(NC(=O)Cn2ncc(Cl)c(Cl)c2=O)cc1S(=O)(=O)N1CCOCC1,41*,-4,-4,-32,-6,12,7
O=C(Nc1ccccc1)Nc1ccc(-n2ccc(C(F)(F)F)n2)cc1,22*,58*,.,-277,63*,-138,23*
COc1ccc(-c2c(-c3cc(OC)c(OC)c(OC)c3)noc2C)cn1,80*,.,.,76*,.,55,54*
Cc1cccnc1NC(=O)CN1C(=O)c2ccccc2S1(=O)=O,.,.,.,3,.,.,.
COc1ccc(-c2nc(C(N)=O)c3[nH]c(=O)n(-c4cccc(Cl)c4)c3n2)cc1OC,2,0,-2,17,11,-19,.
N#Cc1ccc(/C=N/N=C(N)N)cc1,4,3,-15,-5,6,-17,.
Cc1cccn2c(=O)c3cc(C(=O)NCc4ccco4)c(=N)n(CCc4ccccc4)c3nc12,-12,1,.,.,-4,-16,.
C/C(=N\NC(=O)Cc1ccc(Cl)cc1)c1ccccc1O,28*,.,.,15,.,-7,29*
COC(=O)COc1ccc(/C=N/NC(=O)CN(c2ccccc2OC)S(=O)(=O)c2ccccc2)cc1,49*,.,.,20,.,-12,-8
O=C(CC1C(=O)NCCN1C1CCCC1)NCc1cccc(OC(F)(F)F)c1 (configuration not stated),-4,.,.,-1,.,-36,.
Cn1cc([N+](=O)[O-])c(C(=O)Nc2nc(-c3ccc(Cl)cc3)cs2)n1,37*,5,96*,63*,28*,2,56*
O=C(NCCNC(=O)c1cnccn1)c1ccc(Cl)c(Cl)c1,11,.,.,10,.,-14,.
COc1ccc(NC(C)=O)c(C)c1,-6,0,-4,8,8,-1,.
CC(=O)NC1=NN(C(C)=O)C(C)(c2ccccc2)S1 (configuration not stated),64*,67*,49*,5,61*,44,45*
Cc1c(NC(=O)c2cccnc2Cl)c(=O)n(-c2ccccc2)n1C,2,.,.,7,.,-7,.
CCOc1ccc(CC(=O)Nc2c3c(nn2C(C)(C)C)CS(=O)(=O)C3)cc1,-4,.,.,-13,.,8,.
COc1cc(OC)c(C2=NOC(C(=O)NCc3cccs3)C2)cc1Cl (configuration not stated),42*,6,21,-6,19,21,41*
Cc1ccc(CNC(=O)CCCn2nc(C)c3c(C)n(-c4ccccc4)nc3c2=O)cc1,-3,.,.,13,.,-15,.
CCSc1nsc(NC(=O)Nc2cccc(F)c2)n1,46*,.,.,36,.,-14,32*
COc1cc(OC)c(N(C)C(=O)c2cc3c(s2)-c2ccccc2S(=O)(=O)C3)cc1Cl,.,.,.,3,.,.,.
